# Most compounds without a hit are left out; they make up all but 2.5% or so of the library.
# MEKK3 PB1 HTS – modulators of MEKK3-MEK5 PB1 binding, primary screen, biochemical, wildtype MEKK3, multiplex bead flow cytometry, Alexa488-MEK5 | binding response (% of control), % at 10 µM | Mitogen-activated protein kinase kinase kinase 3 (Homo sapiens), Q99759 | 290,000 compounds, 1.4% hits | AID 1529, 2009 | bead-based flow cytometry, Alexa488-MEK5 binding to MEKK3; actives lie on both sides; 0 = blocked by unlabeled MEK5, 100 = vehicle;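 active = binding response more than 3 SD above or below the average of its plate-row segment, actives on both sides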;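 note: Alexa488 bead fluorescence after subtracting the streptavidin-only scavenger bead signal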
# MEKK2wt PB1 HTS – modulators of MEK5 binding to wildtype MEKK2, primary screen, biochemical, multiplex bead flow cytometry, Alexa488-MEK5; AID 1531, 2009; 290,000 compounds, 1.1% hits; Mitogen-activated protein kinase kinase kinase 2 (Homo sapiens), Q9Y2U5; Alexa488-MEK5 binding to MEKK2 WT; actives lie on both sides; binding response (% of control), % at 10 µM; in the data active = binding response below about 67% or above about 130%
# GRK2 inh – compounds blocking aptamer binding on GRK2 – biochemical, human GRK2, bead flow cytometry, HTS, primary screen; Beta-adrenergic receptor kinase 1 (Homo sapiens), P25098; FAM-aptamer displacement from GRK2; inhibition of aptamer binding, % at 10 µM; 330,000 compounds, 0.59% hits; AID 488847, 2010;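 active = inhibition of aptamer binding above 40%, roughly 3 SD of noise, on plates passing a quality check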;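 note: median bead fluorescence of bound FAM aptamer so fluorescent compounds give negative values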
# Target sequence (P25098 whole entry, looked up): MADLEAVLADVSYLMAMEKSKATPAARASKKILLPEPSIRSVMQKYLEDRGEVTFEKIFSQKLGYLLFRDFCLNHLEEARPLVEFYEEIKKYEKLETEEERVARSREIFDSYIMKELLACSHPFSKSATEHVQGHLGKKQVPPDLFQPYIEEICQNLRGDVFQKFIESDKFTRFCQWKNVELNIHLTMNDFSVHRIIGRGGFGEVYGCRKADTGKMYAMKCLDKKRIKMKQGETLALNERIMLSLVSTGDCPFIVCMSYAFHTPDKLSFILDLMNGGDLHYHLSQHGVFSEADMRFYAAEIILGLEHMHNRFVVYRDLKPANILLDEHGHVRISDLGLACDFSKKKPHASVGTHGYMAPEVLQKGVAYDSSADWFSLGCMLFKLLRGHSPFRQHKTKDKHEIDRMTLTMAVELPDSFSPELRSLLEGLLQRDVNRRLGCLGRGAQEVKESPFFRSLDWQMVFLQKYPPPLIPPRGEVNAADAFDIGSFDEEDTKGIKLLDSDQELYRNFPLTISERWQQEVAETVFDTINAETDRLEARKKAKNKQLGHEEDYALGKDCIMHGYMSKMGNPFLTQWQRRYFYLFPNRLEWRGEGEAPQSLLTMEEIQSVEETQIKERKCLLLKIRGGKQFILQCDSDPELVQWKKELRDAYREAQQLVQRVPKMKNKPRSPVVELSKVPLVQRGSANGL
# MEKK2mut PB1 HTS – MEK5 binding signal on mutant MEKK2 PB1, primary screen, biochemical, multiplex bead flow cytometry, Alexa488-MEK5 | Alexa488-MEK5 binding to MEKK2 mutant | percent response, % at 10 µM | 290,000 compounds, 0.35% hits | AID 1530, 2009; in the data active = percent response above about 24%, passing the limit was not always enough
# MEKK2wt confirm – modulators of MEK5 binding to wildtype MEKK2, confirmation, biochemical, single concentration, multiplex bead flow cytometry; Alexa488-MEK5 binding to MEKK2 WT; actives lie on both sides; binding response (% of control), % at 10 µM; 5,900 compounds, 2.4% hits; shares compounds with MEKK3 PB1 HTS; in the data active = binding response below about 16% or above about 210%; inactive = in between
# MEKK2mut-MEK5 – mutant MEKK2 PB1-MEK5 binding signal retest – biochemical, single concentration, multiplex bead flow cytometry, confirmation; 5,900 compounds, 2% hits; percent response, % at 10 µM; Alexa488-MEK5 binding to MEKK2 mutant; shares compounds with MEKK3 PB1 HTS; AID 1893, 2009; in the data active = percent response mostly above about 71%, no sharp cut-off; inactive = mostly below about 38%;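 note: higher means compound restores mutant binding toward wildtype level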
# MEKK3 confirm – MEKK3 wild-type PB1 binding to MEK5, inhibitors, confirmation, biochemical, bead multiplex flow cytometry, single concentration, wildtype. shares compounds with MEKK3 PB1 HTS. Alexa488-MEK5 binding to MEKK3; active compounds read low. binding response (% of control), % at 10 µM. 5,900 compounds, 1.8% hits. AID 1894, 2009;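 active = binding response below 72% of control, or above a set upper limit, though filed actives all read lower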;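 note: 100% = DMSO only wells and 0% = binding blocked by excess unlabeled MEK5; lower values mean stronger disruption of MEK5 binding to MEKK3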
# An asterisk follows results filed as active; · = not tested or not shown; + = active, no number; [ ] = dose if it differs, or a comment.
SMILES,MEKK3 PB1 HTS,MEKK2wt PB1 HTS,GRK2 inh,MEKK2mut PB1 HTS,MEKK2wt confirm,MEKK2mut-MEK5,MEKK3 confirm
CCNC(=S)N1CCN(S(=O)(=O)c2cccc(C(F)(F)F)c2)CC1,151*,110,0,0,105,1,103
O=C1NC2(CCCCCC2)N=C1c1ccc(Br)cc1,103,99,3,-4,·,·,·
CCCCN1C(=O)C(CC(=O)NCC)SC1=Nc1ccccc1 (stereo not drawn),134*,108,0,6,95,4,95
OC(COC(c1ccc(Cl)cc1)c1ccc(Cl)cc1)CN1CCCC1 (stereo not drawn),105,140*,0,14,126,20,102
Cn1c(Cc2ccc3c(c2)OCO3)nnc1SCC(=O)NC(C)(C)C,65*[inhibitor],64,0,-12,104,-2,103
CCN(CCn1cccn1)C(=O)CCc1nnc(CCCc2ccccc2)o1,131*,151*,0,+,101,14,102
Cc1cccc(OCC(=O)Nc2ccc3c(c2)OCO3)c1C,2.0*[inhibitor],2.0*[inhibitor],3,-15,95,-10,99
Cc1n[nH]c(=O)nc1NCc1ccco1,102,105,4,3,·,·,·
N#Cc1ccc(-c2csc(NC(=O)c3cc(-c4cccs4)nc4ccccc34)n2)cc1,63*[inhibitor],38*[inhibitor],0,-31,103,10,107
COc1cc(/C=C(/NC(=O)c2ccccc2)C(=O)N2CCN(C)CC2)c([N+](=O)[O-])cc1OC,130*,105,0,4,107,5,103
O=[N+]([O-])c1cc(CN2CCCC2)ccc1Sc1ccc(Cl)cc1,109,149*,0,34,122,15,105
C(#Cc1ccccc1)C[N+]1(CC#Cc2ccccc2)CCCC1,97,96,0,-1,·,·,·
O=c1c(C=NCCN2CCNCC2)c(-c2ccccc2)[nH]n1-c1ccc([N+](=O)[O-])cc1,118,179*,0,31,142,45,107
COc1ccccc1N1CCN(C2CCN(S(=O)(=O)c3ccc(C)cc3)CC2)CC1,86,90,0,-9,·,·,·
CC(=O)c1cccc(NC(=O)C2CCCCC2)c1,118,117,0,6,·,·,·
Brc1cc2c(cc1-c1nc3ccccc3s1)OCO2,102,104,3,6,·,·,·
CCC[C@@H](CNC)NC[C@H](Cc1ccccc1)NCCCCc1ccccc1,104,154*,0,8,146,27,106
CCOc1ccc(CCNC(=O)COC(=O)Cn2cnc3ccccc3c2=O)cc1OCC,84,91,0,-6,·,·,·
Cc1c(Cl)cccc1NC(=O)C(=O)NNC(=O)c1ccccc1F,102,100,1,-3,·,·,·
Cc1cc(NC(=O)CN2C(=O)NC3(CCCCC3)C2=O)no1,135*,104,5,-1,101,0,104
N#CC1=C(N)NC(SCC(=O)O)=C(C#N)C12CCCC2,105,104,1,5,·,·,·
CCOC(=O)c1[nH]c2ccccc2c1NC(=O)c1ccc(S(=O)(=O)N2CCCCC2)cc1,112,96,1,-3,·,·,·
COc1ccc(-n2nc(C(=O)NCC(=O)NC(C)C)c3ccccc3c2=O)c(OC)c1,106,103,0,3,·,·,·
Cc1ccc(NC(=O)C2CCN(S(=O)(=O)c3cnc[nH]3)CC2)cc1C,97,97,0,-1,·,·,·
CCCCC(=O)OCC(=O)c1cc(C)n(-c2c(C)n(C)n(-c3ccccc3)c2=O)c1C,65*[inhibitor],83,1,-3,90,-10,89
SMILES,MEKK3 PB1 HTS,MEKK2wt PB1 HTS,GRK2 inh,MEKK2mut PB1 HTS,MEKK2wt confirm,MEKK2mut-MEK5,MEKK3 confirm
Cc1ccc(S(=O)(=O)N2CCN(CC(=O)N/N=C/C=C/c3ccccc3)CC2)cc1,138*,106,0,0,97,1,103
Cc1ccccc1OCc1n(CC(=O)OC2CC(C)CCC2C(C)C)c2ccccc2[n+]1C (stereo not drawn),104,159*,0,-3,175,39,109
Cc1ccccc1OCC(O)CN1CCN(CCN2C(=O)c3cccc4cccc(c34)C2=O)CC1 (stereo not drawn),137*,111,1,1,132,15,106
CCn1c(C)cc(/C=C2\NC(=O)N(CC(=O)Nc3cccc(C)c3)C2=O)c1C,104,103,1,3,·,·,·
CC1CCCN(CCOc2ccc3ccccc3c2Br)C1 (stereo not drawn),102,157*,0,37,131,17,102
CN(C)c1ccc([N+](=O)[O-])cc1C(=O)O,129*,108,0,0,100,-3,99
COCCNC(=O)CN(C(=O)CCC(=O)Nc1ccccn1)c1ccccc1F,70*[inhibitor],86,0,-1,103,4,100
COc1ccc(CCNC(=O)C(=O)NCC2CCCN2S(=O)(=O)c2ccccc2)cc1 (stereo not drawn),·,·,0,·,·,·,·
CC(C)c1ccc(NC(=O)CSc2n[nH]c(=O)n2Cc2ccco2)cc1,104,104,3,1,·,·,·
COc1ccc(C(C(=O)NC2CCCC2)N(Cc2ccc(C)cc2)C(=O)c2ccn[nH]2)cc1OC (stereo not drawn),99,97,0,-1,·,·,·
C=CC#CC[N+]1(CC#Cc2ccccc2)CCOCC1,51*[inhibitor],99,·,11,113,21,35*
CCCCCCCCCCOC(=O)Cn1c(COc2ccc(OC)cc2)[n+](C)c2ccccc21,120,256*,0,80*,266*,79*,108
Cc1ccc(-n2cc(CNCCCn3cccn3)c(-c3cccc(C)c3)n2)cc1,104,138*,0,24,143,15,104
COc1cccc(CC(=O)Nc2nc3ccccc3[nH]2)c1,96,·,2,112*,109,4,105
Cn1cc(CCC(=O)N2CCCC(CCC(=O)NCc3ccccc3F)C2)cn1 (stereo not drawn),105,89,0,-9,·,·,·
CC(=O)N1CCc2cc(S(=O)(=O)CCC(=O)NCc3ccc4c(c3)OCO4)ccc21,105,106,3,1,·,·,·
O=[N+]([O-])c1ccc(O)c(C=Nc2ccc3nc(-c4ccccc4)[nH]c3c2)c1,93,93,0,-3,·,·,·

# Screening results from PubChem.
